# Test results reported in PubChem BioAssay.
# Several values for one entry are separate records, joined by “and”; a condition that tells them apart may be missing. Equal entries are not always repeated. Activity calls are given as the source filed them.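 How the source made its calls, unless noted: active means at least 20% inhibition of 6-phosphogluconate dehydrogenase activity; inactive means the rest.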
# What was measured:
# [1] = biological target: 6-phosphogluconate dehydrogenase, decarboxylating (Homo sapiens) (UniProt P52209); experiment: inhibition of human phosphogluconate dehydrogenase – biochemical, recombinant enzyme, NADPH absorbance, primary screen (AID 1159550); conditions: recombinant 6PGD, NADPH absorbance 341 nm; at 10 µM; stronger effect = higher value
# [2] = compounds altering circadian rhythm period length – cell-based, LOPAC library, luminescence reporter (AID 2774; call rule not given here;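 further: values are relative to mean of DMSO wells on each plate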); conditions: circadian reporter cells, at 7 µM, actives lie on both sides
# [3] = tested on: Hepatitis C virus NS3 helicase; experiment: blockers of NS3h binding to ssDNA – biochemical, fluorescence polarization, LOPAC1280 library, primary screen (AID 687035; in the data active means inhibition above about 37%); conditions: Purified HCV NS3 helicase, Cy5-dT15 ssDNA binding fluorescence polarization; stronger effect = higher value; concentration not given here
# [4] = Wnt pathway potentiators raising nuclear beta-catenin – imaging, WNT3A-conditioned medium, mouse C2C12, NPC library, primary screen (AID 1117326; in the data active means nuclear beta-catenin stimulation mostly above about 4.2%, no sharp cut-off; inactive means mostly below about 10%); conditions: stronger effect = higher value
# [5] = growth inhibition of GSK3B-pretreated HCT116 cells – cell-based, CellTiter-Glo, 0.2 to 20 µM (AID 1117336;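 active means compounds lowering colon cancer cell viability after pretreatment blocking the GSK3B kinase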); conditions: HCT116 viability after GSK3B inhibitor, at 20 µM, stronger effect = higher value
# [6] = HCT116 colon cancer cell growth inhibition, primary screen, CellTiter-Glo luminescence, NPC library (AID 1117342;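 active means compounds that lower survival of HCT116 colon cancer cells in the luminescence readout, no numeric limit stated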); conditions: at 20 µM (top of the series)
# [7] = reduced SW480 viability measured with CellTiter-Glo, NPC library, primary (AID 1117343;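 active means compounds that lower viability of the colon cancer cells in the luminescence readout, with no numeric limit stated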); conditions: CellTiter-Glo luminescence; at 20 µM (top of the series)
# [8] = NPC library primary testing for decreased DLD-1 cell viability via CellTiter-Glo (AID 1117346;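 active means compounds that lower survival of DLD-1 colon cancer cells in the luminescence readout, no cutoff given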); conditions: DLD-1 viability, CellTiter-Glo luminescence; at 20 µM (top of the series)
# [9] = tested on: Aerobactin synthetase IucA (Klebsiella pneumoniae, hypervirulent); experiment: biochemical IucA inhibition screen of LOPAC library by absorbance (AID 1346212; call rule not given here;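 further: 100% = no compound wells and 0% = no enzyme wells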); conditions: IucA enzyme assay, absorbance (OD) readout; stronger effect = lower value;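 tested at 8 µM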
# [10] = viability loss with induced miR-34 in A549 – imaging, A549 dox-inducible miR-34, nuclei and caspase counts, primary screen (AID 1347080;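 active means compounds whose cell count with miR-34 switched on is under 0.7 times the count with it off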); conditions: A549 miR-34 inducible, Hoechst nuclei count, 48 h
# [11] = galactose survival enhancers in mitochondrial complex I cybrids – cell-based, galactose medium, ATP luminescence, primary screen (AID 1645843;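 active means z-score of at least 1.8 in each of two replicates, scored against plate mean and spread of sample wells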;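 further: positive z means more ATP and so rescue of galactose-driven cybrid death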); conditions: complex I mutant cybrid cells, 72 h, stronger effect = higher value
# [12] = P. berghei load reduction in hepatocytes – cell-based, HepG2, luciferase luminescence, HepG2 viability, primary screen (AID 624349; in the data active means parasite load remaining mostly below about 12%, no sharp cut-off; inactive means mostly above about 10%;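 further: 100% = mean of DMSO negative control wells on the same plate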); conditions: P. berghei liver stage in HepG2, luciferase luminescence, concentration not given here; parasite load remaining: stronger effect = lower value; viability: measured here: HepG2 viability without parasites
# [13] = inhibition of endothelial tube formation, primary screen, imaging, VEGF stimulated, CD31 staining, tube area, NPC library (AID 1117340;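 active means compound that reduces growth-factor-driven endothelial tube area in a mixed cell culture, no cutoff stated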); conditions: VEGF-stimulated ADSC/ECFC co-culture, at 10 µM, stronger effect = higher value
# [14] = EMT-state selective cytotoxicity in co-culture – imaging, PC-3E GFP, TEM4-18 mCherry, primary screen (AID 1345086;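 active means compounds killing one labelled cell type while sparing the other, by normalised counts and ratio limits, not self-fluorescent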;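 on all read-outs here: cells exposed to compound for 72 h before imaging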;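 on red/green cell ratio (normalised): normalised mesenchymal count divided by normalised epithelial count so high means epithelial killing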); conditions: PC-3E GFP / TEM4-18 mCherry co-culture, imaging cell counts, at 1 µM; for red/green cell ratio (normalised): actives lie on both sides
# [15] = biological target: NAD(+) hydrolase SARM1 (Homo sapiens) (UniProt Q6SZW1); experiment: blocking NAD cleavage by SARM1 SAM-TIR – cell lysate, NAD-Glo luminescence (AID 1508614;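 active means compound whose remaining NAD level is above about 45 nM, limit read from the data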); conditions: SAM-TIR HEK293T lysate NADase, at 1 µM, stronger effect = higher value
# [16] = compounds altering viability of human ES cells (AID 493140; call rule not given here;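 further: cells exposed to compounds for four days before counting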); conditions: human embryonic stem cell survival screen; stronger effect = higher value
# [17] = MELAS cybrid and Rieske KO viability enhancers – cell-based, MELAS cybrids, Rieske KO mouse fibroblasts, CellTiter-Glo, primary screen (AID 1508586;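 active means mean z-score across replicates of 1.96 or higher in either the MELAS or the Rieske mutant cell line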;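 further: z relative to plate mean and SD of compound and empty wells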); conditions: low glucose
# [18] = measured here: relative caspase fold change +Dox/-Dox
# [19] = measured here: total cells with miR-34 induction, stronger effect = lower value
# [20] = measured here: total cells without miR-34 induction
# [21] = measured here: epithelial PC-3E GFP cell survival
# [22] = measured here: mesenchymal TEM4-18 mCherry cell survival
# Chain of 6-phosphogluconate dehydrogenase, decarboxylating (Homo sapiens) (P52209 whole entry, looked up): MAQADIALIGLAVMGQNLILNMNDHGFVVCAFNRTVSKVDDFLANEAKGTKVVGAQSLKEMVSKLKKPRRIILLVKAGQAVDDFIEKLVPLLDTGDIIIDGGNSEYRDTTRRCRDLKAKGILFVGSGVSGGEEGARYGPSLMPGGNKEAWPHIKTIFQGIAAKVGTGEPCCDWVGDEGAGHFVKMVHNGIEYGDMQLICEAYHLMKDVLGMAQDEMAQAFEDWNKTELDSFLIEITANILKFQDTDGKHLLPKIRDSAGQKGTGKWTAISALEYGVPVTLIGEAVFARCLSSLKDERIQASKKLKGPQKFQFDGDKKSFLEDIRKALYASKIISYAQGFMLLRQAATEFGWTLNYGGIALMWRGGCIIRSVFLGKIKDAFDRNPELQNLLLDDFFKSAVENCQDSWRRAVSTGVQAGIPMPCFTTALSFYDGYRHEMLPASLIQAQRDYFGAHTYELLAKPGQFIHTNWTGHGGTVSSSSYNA
# Chain of NAD(+) hydrolase SARM1 (Homo sapiens) (Q6SZW1 whole entry, looked up): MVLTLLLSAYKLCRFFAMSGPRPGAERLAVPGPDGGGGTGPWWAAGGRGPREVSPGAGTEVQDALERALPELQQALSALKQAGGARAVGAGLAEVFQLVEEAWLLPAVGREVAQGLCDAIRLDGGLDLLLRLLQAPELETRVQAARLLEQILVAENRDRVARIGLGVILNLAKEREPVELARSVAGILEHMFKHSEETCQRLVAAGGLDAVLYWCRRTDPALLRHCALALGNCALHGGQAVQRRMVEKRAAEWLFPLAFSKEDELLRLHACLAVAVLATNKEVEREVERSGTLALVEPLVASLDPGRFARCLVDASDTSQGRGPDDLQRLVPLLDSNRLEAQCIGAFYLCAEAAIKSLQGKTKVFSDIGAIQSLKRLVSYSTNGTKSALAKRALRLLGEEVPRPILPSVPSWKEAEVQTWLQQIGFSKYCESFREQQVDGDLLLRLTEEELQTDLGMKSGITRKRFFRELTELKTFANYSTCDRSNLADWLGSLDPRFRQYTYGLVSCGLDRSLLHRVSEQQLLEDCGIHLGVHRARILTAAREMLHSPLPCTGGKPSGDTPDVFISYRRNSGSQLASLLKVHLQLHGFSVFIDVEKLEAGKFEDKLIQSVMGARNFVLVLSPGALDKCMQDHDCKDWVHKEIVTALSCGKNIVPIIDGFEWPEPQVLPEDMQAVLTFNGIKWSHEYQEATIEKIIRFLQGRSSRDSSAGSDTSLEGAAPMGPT
compound,measurement,setting,value
C[C@]12CC[C@H](O)C[C@H]1CC[C@@H]1[C@@H]2[C@H](O)C[C@]2(C)[C@@H](C3=CC(=O)OC3)CC[C@]12O,inhibition,[1],11.1% (inactive)
CO[C@H]1[C@H](O)[C@H](O[C@H]2CC[C@@]3(C=O)[C@H](CC[C@@H]4[C@@H]3CC[C@]3(C)[C@@H](C5=CC(=O)OC5)CC[C@]43O)C2)O[C@@H](C)[C@@H]1O,inhibition,[1],-22% (inactive)
CCOP(=S)(OCC)SCSCC,inhibition,[1],7.84% (inactive)
Clc1ccc(Cl)cc1,inhibition,[1],7.33% (inactive)
c1cncc([C@@H]2CCCCN2)c1,inhibition,[1],4.92% (inactive)
CN1[C@@H]2C[C@@H]3C[C@H]1[C@H](O)[C@H]2O3,inhibition,[1],-5.75% (inactive)
COP(=O)(OC)OC(C)C(C)=O (stereo not drawn),inhibition,[1],13.2% (inactive)
CN[C@@H](Cc1c[nH]c2ccccc12)C(=O)O,inhibition,[1],8.96% (inactive)
CC[C@H]1/C=C\C=C\C[C@H](C)[C@@H](O)[C@](C)(O)C(=O)[C@H](C)[C@@H](O)C(C)C(=O)[C@H](C)[C@H](O)[C@@H](C)/C=C/C(=O)OC2C(C)[C@H](CC1)O[C@@]1(CC[C@@H](C)[C@@H](CC(C)O)O1)[C@@H]2C (stereo partly drawn),inhibition,[1],-4.41% (inactive)
CC1(C)[C@H](O)CC(=O)[C@@]2(C)[C@@H]1CC(=O)[C@]1(C)[C@H]2CC[C@@]2(C)[C@H](c3ccoc3)OC(=O)[C@H]3O[C@]321,inhibition,[1],8.09% (inactive)
C[C@@H]1CC[C@@]2(OC1)O[C@H]1[C@@H](O)[C@H]3[C@@H]4CC[C@H]5C[C@@H](O[C@@H]6O[C@H](CO)[C@H](O[C@@H]7O[C@H](CO)C(O)[C@H](O[C@@H]8OC[C@@H](O)[C@H](O)[C@H]8O)[C@H]7O[C@@H]7O[C@H](CO)[C@H](O)[C@H](O[C@@H]8O[C@H](CO)[C@@H](O)[C@H](O)[C@H]8O)[C@H]7O)[C@H](O)[C@H]6O)[C@H](O)C[C@]5(C)[C@H]4CC[C@]3(C)[C@H]1[C@@H]2C (stereo partly drawn),inhibition,[1],-7.91% (inactive)
CC[C@@H](C)C(=O)O[C@H]1[C@H](O)[C@H]2[C@@H](CN3C[C@@H](C)CC[C@H]3[C@@]2(C)O)[C@@H]2C[C@]34O[C@]5(O)[C@@H](OC(=O)[C@@](C)(O)[C@@H](C)O)CC[C@@]3(C)[C@@H]5[C@@H](OC(C)=O)[C@@H](OC(C)=O)[C@H]4[C@@]21O,inhibition,[1],7.64% (inactive)
COc1cc2c(cc1OC)C(=O)c1ccc(OC)c(OC)c1OCC(=O)C2,inhibition,[1],-4.44% (inactive)
COP(=O)(NC(C)=O)SC (stereo not drawn),inhibition,[1],-9.95% (inactive)
COc1ccc2c(c1OC)C(=O)O[C@H]2[C@@H]1c2cc3c(cc2CCN1C)OCO3,period change,[2],-0.14 h (inactive)
same,inhibition,[3],-3% (inactive)
same,nuclear beta-catenin stimulation,[4]; at 10 µM,-0.8% (inactive)
same,nuclear beta-catenin stimulation,"[4]; stimulation, at 2 µM",7.9%
same,viability decrease,[5],19.2% (inactive)
same,inhibition of viability,[6],19.8% (inactive)
same,viability decrease (inhibition),[7],3.5% (inactive)
same,viability decrease (inhibition),[8],-6.5% (inactive)
same,inhibition,[1],-1.62% (inactive)
same,remaining activity,[9],110% (inactive)
same,fold change,[10]; stronger effect = lower value,0.977 (inactive)
same,fold change,[10]; [18],1.1
same,cell count,[10]; [19],10700
same,cell count,[10]; [20],10900
same,z-score,[11],0.055 (inactive)
COc1cc2c(cc1OC)[C@H]1C(=O)c3ccc4c(c3O[C@H]1CO2)C[C@@H](C(C)C)O4,inhibition,[1],-1.45% (inactive)
CN(C)C(=S)SSC(=S)N(C)C,parasite load remaining,[12],69.7% (inactive) and -0.72% (inactive)
same,viability,[12],84.1% and 106%
same,nuclear beta-catenin stimulation,[4]; at 10 µM,68.4% (active)
same,nuclear beta-catenin stimulation,"[4]; stimulation, at 2 µM",48.7%
same,viability decrease,[5],65% (active)
same,tube area decrease,[13],39.3% (inactive)
same,inhibition of viability,[6],16.3% (inactive)
same,viability decrease (inhibition),[7],62.7% (active)
same,viability decrease (inhibition),[8],59.7% (active)
same,inhibition,[1],-10.3% (inactive)
same,red/green cell ratio (normalised),[14],1.29 (inactive)
same,normalised cell number,[14]; [21],0.66
same,normalised cell number,[14]; [22],0.85
same,fold change,[10]; stronger effect = lower value,0.701 (inactive)
same,fold change,[10]; [18],4.9
same,cell count,[10]; [19],7410
same,cell count,[10]; [20],10600
same,remaining NAD,[15],48 nM (active)
CN1C[C@H](CNC(=O)OCc2ccccc2)C[C@@H]2c3cccc4c3c(cn4C)C[C@H]21,period change,[2],0.135 h (inactive)
same,survival,[16],2.67 (inactive)
same,parasite load remaining,[12],77.5% (inactive) and 64.4% (inactive)
same,viability,[12],74.4% and 69.2%
same,inhibition,[3],-2% (inactive)
same,nuclear beta-catenin stimulation,[4]; at 10 µM,53.7% (active)
same,nuclear beta-catenin stimulation,"[4]; stimulation, at 2 µM",5.7%
same,viability decrease,[5],93.3% (active)
same,inhibition of viability,[6],94% (active)
same,viability decrease (inhibition),[7],101% (active)
same,viability decrease (inhibition),[8],92.2% (active)
same,inhibition,[1],-7.03% (inactive)
same,remaining activity,[9],130% (inactive)
same,fold change,[10]; stronger effect = lower value,0.705 (inactive) and 0.866 (inactive) and 0.969 (inactive)
same,fold change,[10]; [18],1.05 and 1.44 and 0.756
same,cell count,[10]; [19],1820 and 6760 and 7430
same,cell count,[10]; [20],2580 and 7810 and 7670
same,z-score,"[17]; MELAS cybrid survival, CellTiter-Glo 48 h, stronger effect = higher value",0.443 (inactive)
same,z-score,"[17]; Rieske KO mouse fibroblast survival, CellTiter-Glo 72 h",0.114
same,remaining NAD,[15],10 nM (inactive)
same,z-score,[11],-1.27 (inactive) and -0.62 (inactive)
COc1c2c(cc3c1OCO3)[C@]13C=C[C@H](OC)C[C@H]1N(C2)C[C@@H]3O,inhibition,[1],-2.74% (inactive)
COC(=O)C(Cl)C(=O)OC,nuclear beta-catenin stimulation,[4]; at 10 µM,0.3% (inactive)
same,nuclear beta-catenin stimulation,"[4]; stimulation, at 2 µM",6.8%
same,viability decrease,[5],51.9% (active)
same,inhibition of viability,[6],37.3% (inactive)
same,viability decrease (inhibition),[7],-7.9% (inactive)
same,viability decrease (inhibition),[8],3.4% (inactive)
C[C@]12CCC(=O)C=C1CCc1ccc(O)cc12,inhibition,[1],-3.52% (inactive)
Clc1ccc(COC(Cn2ccnc2)c2ccc(Cl)cc2Cl)c(Cl)c1 (stereo not drawn),inhibition,[1],-24.1% (inactive)
same,red/green cell ratio (normalised),[14],1.04 (inactive)
same,normalised cell number,[14]; [21],0.94
same,normalised cell number,[14]; [22],0.97
same,remaining NAD,[15],10 nM (inactive)
same,z-score,[11],-1.52 (inactive) and -2.01 (inactive)
